# HP1b chromo inh: inhibitors of HP1-beta chromodomain binding to methylated histone tails | 0.56% of 390,000 active | AlphaScreen HP1-beta / biotin-H3K9me3 peptide binding | Potency, µM (top dose mostly 114 µM), for the others: top-dose activity change, negative = inhibition, usual class: inhibitors | AID 540317 | P83916; further: potency means the concentration at half of the fitted maximal effect; nearly all actives have a fitted effect of over 70% in size
#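 AlphaScreen: HP1-beta (50 nM) preformed 30 min with biotin-H3(1-18)K9me3 peptide (50 nM) in PBS pH 7.4, 0.01% Tween-20. Compound added for 30 min at RT, then streptavidin donor/nickel chelate acceptor beads (10 ug/mL) for 30 min.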
# G9a block: blocks human histone lysine methyltransferase G9a | Q96KQ7 | G9a H3K9 monomethylation, AlphaScreen, 2 h | Potency, µM (highest dose often 102 µM), inactives show at the highest dose activity, negative = inhibition, most hits filed as inhibitors | 8.8% of 350,000 active | AID 504332; further: potency means the concentration at half of the fitted maximal effect; on the % scale 0 is the no-effect control and ±100 the full control effect; nearly all actives have a fitted effect of over 75% in size
#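 G9a (20 nM) preincubated 15 min RT with compounds, then 500 nM biotinylated H3K9 peptide and 20 uM SAM added; 2 h RT reaction. Monomethyl-H3K9 product detected by AlphaScreen with anti-H3K9me1 antibody, streptavidin donor and anti-rabbit IgG acceptor beads.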
# JMJD2A Tudor: inhibitors of human JMJD2A Tudor domain; O75164; AlphaScreen JMJD2A-Tudor / H3K4me3 peptide binding; Potency, µM (titrated, usually from 114 µM), for the others: top-dose activity change, negative = inhibition, actives largely listed as inhibitors; 4.4% of 390,000 active; AID 504339; further: potency means the concentration at half of the fitted maximal effect; on the % scale 0 is the no-effect control and ±100 the full control effect; nearly all actives have a fitted effect of over 50% in size
# Target sequence (O75164 whole entry, looked up, the tested form may be a part): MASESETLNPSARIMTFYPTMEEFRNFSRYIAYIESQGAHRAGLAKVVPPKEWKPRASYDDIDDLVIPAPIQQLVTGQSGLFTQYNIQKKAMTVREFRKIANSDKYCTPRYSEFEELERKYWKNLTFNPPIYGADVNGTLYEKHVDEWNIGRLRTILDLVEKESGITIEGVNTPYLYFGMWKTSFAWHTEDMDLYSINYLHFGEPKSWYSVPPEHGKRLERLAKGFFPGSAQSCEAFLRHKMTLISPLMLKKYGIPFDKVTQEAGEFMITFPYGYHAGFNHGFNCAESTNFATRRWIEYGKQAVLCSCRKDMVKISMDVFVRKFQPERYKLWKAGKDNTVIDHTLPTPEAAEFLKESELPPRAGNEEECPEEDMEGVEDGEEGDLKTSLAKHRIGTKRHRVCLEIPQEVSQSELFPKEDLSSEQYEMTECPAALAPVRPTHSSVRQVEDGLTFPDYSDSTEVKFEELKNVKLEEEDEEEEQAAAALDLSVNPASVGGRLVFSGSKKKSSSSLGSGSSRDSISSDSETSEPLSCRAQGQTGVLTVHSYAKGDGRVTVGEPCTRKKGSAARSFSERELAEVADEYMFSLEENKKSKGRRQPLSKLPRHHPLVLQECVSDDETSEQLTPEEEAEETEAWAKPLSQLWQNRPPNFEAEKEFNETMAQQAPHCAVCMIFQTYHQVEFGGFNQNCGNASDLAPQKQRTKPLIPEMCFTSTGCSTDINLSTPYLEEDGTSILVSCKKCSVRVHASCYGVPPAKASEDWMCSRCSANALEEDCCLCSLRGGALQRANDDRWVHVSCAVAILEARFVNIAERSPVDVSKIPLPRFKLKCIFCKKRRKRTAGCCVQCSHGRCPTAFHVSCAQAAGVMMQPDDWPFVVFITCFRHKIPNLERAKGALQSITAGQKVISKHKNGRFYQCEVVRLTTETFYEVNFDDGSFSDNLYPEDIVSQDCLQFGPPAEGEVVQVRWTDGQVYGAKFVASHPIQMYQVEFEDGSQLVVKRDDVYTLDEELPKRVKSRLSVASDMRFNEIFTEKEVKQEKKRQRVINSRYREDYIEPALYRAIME
# L3MBTL1 block: blocks human L3MBTL1; AlphaScreen L3MBTL1–H3K9me1 peptide binding; 0.66% of 230,000 active; Q9Y468; Potency, µM (highest dose often 57.1 µM), without a hit: top-dose activity, negative = inhibition, usual class: inhibitors; further: potency means the concentration at half of the fitted maximal effect; on the % scale 0 is the no-effect control and ±100 the full control effect; nearly all actives have a fitted effect of over 60% in size
#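 L3MBTL1 50 nM + b-AHA-H3(1-15)K9me1 75 nM, 30 min RT; compound added, 30 min RT; streptavidin donor/Ni-chelate acceptor beads 10 ug/mL each final, 30 min RT dark; AlphaScreen read.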
# BAZ2B block: BAZ2B (human) inhibition; AlphaScreen BAZ2B-H3K14Ac peptide displacement; Potency, µM (highest dose often 114 µM), for inactives: at the highest dose activity change, negative = inhibition, most hits filed as inhibitors; 4.4% of 360,000 active; Q9UIF8; further: potency means the concentration at half of the fitted maximal effect; on the % scale 0 is the no-effect control and ±100 the full control effect; nearly all actives have a fitted effect of over 60% in size
#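 BAZ2B (50 nM) with biotin-H3(5-23)K14Ac peptide (50 nM) in PBS pH 7.4, 0.01% Tween-20, preformed 30 min, then compound 30 min at room temperature; top concentration 110uM. AlphaScreen streptavidin donor/nickel chelate acceptor beads (10 ug/mL final), 20 min dark, signal read.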
# PI5P4K alpha inh: PI5P4K alpha (human) kinase inhibition; max response, %; PI5P4Kalpha enzyme, ADP-Glo luminescence, 60 min; active compounds read low; P48426; AID 652105; 1.2% of 330,000 active; active means max response of -50% or lower; inconclusive means between -30% and -50%; inactive means -30% or higher; further: value at the top dose of about 77 µM; on the % scale 0 is the no-effect control and ±100 the full control effect
#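 Compounds were pin-transferred onto PI5P4Kalpha and substrate in HEPES pH 7.4 buffer with EGTA, CHAPS and 5% DMSO. ATP (5 microM final) started the reaction, which ran 60 minutes at room temperature before ADP-Glo detection.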
# Active calls of the source: *; ? = inconclusive; nt = not tested or not shown; ! = not active in a repeat; [ ] = another dose, or the depositor's remark. Compounds with a hit are over-represented: about 11% of the library has one in this group of screens. Unless noted, the call rests on the fitted dose curve; in most records, active means well fitted inhibition curve with a large enough effect; inconclusive means small, poorly fitted or top-dose-only effect; inactive means no such curve, though single readings can be large or run the other way.
SMILES,HP1b chromo inh,G9a block,JMJD2A Tudor,L3MBTL1 block,BAZ2B block,PI5P4K alpha inh
COc1ccc(CNC(=O)C2Cc3cc(S(=O)(=O)N4CCCC4)ccc3N2C(C)=O)c(OC)c1 (stereo unspecified),42%,22µM*,-23%,nt,?,0
CN(C)c1ccc(C(=O)Nc2cccc(-c3nc4cccnc4s3)c2)cc1,42%,-41%[59 µM],-8%,nt,-5%,nt
CCc1cc(-c2n[nH]c(=S)n2C(C)c2ccccc2)cs1 (stereo unspecified),20%,10µM*,-35%,-13%,6%,nt
COc1ccc(S(=O)(=O)N2CCN(c3nc(-c4ccccc4)nc4ccccc34)CC2)cc1,16%,nt,?,nt,nt,nt
COc1cccc(CNC(=O)c2ccc3c(c2)N(C)C(=O)C2CCCCN32)c1 (stereo unspecified),10%[57 µM],5%[59 µM],-18%,nt,-10%,nt
Cc1ccc(N2C(=O)CS(=O)(=O)C23C(=O)N(Cc2ccccc2C)c2ccccc23)cc1Cl (stereo unspecified),3%,?,-25%,nt,-2%[57.1 µM],nt
CCOC(=O)CC1=C(C(=O)OCC)C(c2cccs2)C(C#N)=C(N)O1 (stereo unspecified),20%,-29%[59 µM],-8%,nt,-39%,-6
O=C(COc1ncnc2sccc12)N1CCN(C(=O)c2ccco2)CC1,20%,50µM*,?,?,?,?
CN1CCN(Cc2nc(N)nc(Nc3ccc4c(c3)OCCO4)n2)CC1,14%,-29%,?,45%,50µM*,nt
Cc1ccc(S(=O)(=O)N2CCN(Cc3nc4ccc(C)cc4o3)CC2)c(C)c1,-5%,9%[59 µM],-15%,nt,-6%,nt
COc1ccccc1N1CCN(S(=O)(=O)c2ccc(F)c(C(=O)Nc3ccc(C)c(F)c3)c2)CC1,43%,-26%[59 µM],?,nt,-17%,nt
COc1cc(/C=C2/C(=O)NN(c3ccc(Cl)c(Cl)c3)C2=O)cc([N+](=O)[O-])c1O,?,18µM*,16µM*,nt,40µM*,-88*
Cc1ccc(S(=O)(=O)N2[C@@H](c3ccc(Cl)c(Cl)c3)C(C(=O)O)=C[C@H]2CC2CCCC2)cc1,12%,nt,89µM*,-8%,nt,-4
Cc1cc(C)nc(NN2C(=O)/C(=C/c3ccccc3)SC2=S)n1,1%,40µM*,-11%,-12%,-8%,nt
COCCN(CCOC)C(=O)c1cc2c(=O)n3ccccc3nc2n1C,11%,?,-27%,nt,?,nt
COCCCn1c(SCc2ccccc2F)nc2c(sc3ccccc32)c1=O,93%,0%[59 µM],-5%,nt,28%,nt
O=C(O)c1cccc(N/N=C/c2cc(Br)cc(Br)c2O)c1,-17%,?,?,-16%,?,-27
CC1Cc2ccccc2N1C(=S)NC(=O)C1(C)CC1(Cl)Cl (stereo unspecified),2%,0%,-14%,?,-29%,-14
COc1cc(CN2CCN(c3cccc(C)c3C)CC2)cc([N+](=O)[O-])c1O,?,11µM*,2.2µM*,-11%,50µM*,-11
CS(=O)(=O)c1ccc(C(=O)OCC(=O)N2CC(=O)Nc3ccccc32)cc1[N+](=O)[O-],31%,nt,-21%,nt,nt,nt
CCCn1c2ccccc2c2cnn(CC(=O)N3CCC(C(=O)OCC)CC3)c(=O)c21,-12%,-1%[59 µM],-18%,nt,-1%,nt
CCCCCCCCCCCCCCCCOC[C@H](COP(=O)([O-])OCC[N+](C)(C)C)OC(=O)NC,nt,-18%[59 µM],nt,nt,nt,nt
CCCc1c(C(=O)OCC)nnc2c(-c3ccccc3)c(C)nn12,35%,7%[59 µM],-8%,nt,-21%,nt
COc1cc(OC)cc(C(=O)Nc2ccc(NC(=O)c3ccco3)c(C)c2)c1,0%,50µM*,-18%,nt,-26%,?
Cc1nnc(NC(=O)C2CCN(S(=O)(=O)c3ccc(F)c(F)c3)CC2)o1,29%,nt,50µM*,-15%,nt,8
SMILES,HP1b chromo inh,G9a block,JMJD2A Tudor,L3MBTL1 block,BAZ2B block,PI5P4K alpha inh
c1ccc2c(c1)OCC(CNCC1COc3ccccc3O1)O2 (stereo unspecified),47%,nt,2%,-6%,-3%,6
CCOC(=O)c1sc(N)c(C(=O)Nc2ccccc2OC)c1C,5.6µM*,2.8µM*,56µM*,6%,?,-26
Cc1ccccc1-n1c([C@@H]2C[C@H]2c2ccccc2)n[nH]c1=S,9%,nt,45µM*,-4%,-16%,-10
CC12CCC(C(=O)NCc3ccc4c(c3)OCO4)(C(=O)C1=O)C2(C)C (stereo unspecified),28%,45µM*,1%,nt,-22%,-7
COc1ccc(-c2nc3sc(CCNC(=O)C(=O)Nc4cccc(NC(C)=O)c4)c(C)n3n2)cc1,22%,-2%[59 µM],-28%,nt,-30%,nt
Cc1c(C)n(C(=O)CSc2nc3ccccc3[nH]2)c2ccccc12,2%,50µM*,?,nt,?,-10
Nc1nnnn1/N=C/c1ccc(Br)cc1,112%,16%,-22%,0%,-9%,2
CCOC(=O)c1[nH]cnc1C(=O)Nc1ccccn1,28%,?,-88%,-8%,79µM*,nt
Cc1cccc2nc(-c3ccc(N(C)C)cc3)c(Nc3ccc4c(c3)OCO4)n12,18%,2.2µM*,-29%,nt,nt,nt
O=CNC1CCCc2c1[nH]c1ccc(Cl)cc21 (stereo unspecified),-13%,7.9µM*,56µM*,-7%,?,14
CCC(C)[C@@H](N)C(=O)N/N=C/c1cccc2nccnc12 (stereo partly specified),22%,-42%,50µM*,-1%,79µM*,-11
COc1ccc(COc2cc(-c3cccc(OC)c3)nc3ccc(N)cc23)cc1,7%,45µM*,?,-24%,?,28
OCCC1CN(Cc2c(O)ccc3ccccc23)CCN1CCc1ccccc1 (stereo unspecified),-2%,2µM*,?,-15%,-29%,2
S=C(NCCCc1cnc[nH]1)NCCCN(Cc1ccccc1)c1ccc(Br)cn1,nt,nt,56µM*,nt,nt,nt
COC(=O)C(C)N1C(=O)S/C(=C\c2cc(C)n(-c3ccccn3)c2C)C1=O (stereo unspecified),0%,56µM*,?,nt,?,-7
COc1ccc2sc(N(CCCN(C)C)C(=O)c3ccc(S(=O)(=O)N4CCCc5ccccc54)cc3)nc2c1,?,40µM*,20µM*,-21%,28µM*,0
Nc1nc(CSC(=S)N2CCOCC2)nc(Nc2ccccc2)n1,32%,0%[59 µM],-14%,-5%,-23%,-1
CCSc1nnc2n(-c3ccc(OC)cc3)c(=O)c3c4c(sc3n12)CCCC4,29%,-1%[59 µM],1%,nt,-3%,2
O=C(CCCOc1ccc(Cl)cc1Cl)Nc1ccccc1C(=O)O,32%,-3%,-13%,4%,-1%,-1
